Records with an inconclusive call do not appear. Some compounds were tested as several samples or in several runs, with calls that do not always agree. The source made the active and inactive calls. Unless noted, the call rests on the fitted dose curve; in most records, active means well fitted curve in the direction sought with a large enough effect in the repeat runs; inconclusive means weak or mixed curves; inactive means no such curve, though single readings can be large; an effect the other way counts as inactive or inconclusive.

Experimental findings from PubChem BioAssay (Tox21) are described below.

The nature of assay [1]: qHTS assay to identify small molecule HDAC inhibitors (AID 1259364). Further: nearly all actives have a fitted effect of over 45% in size. Further: potency means the concentration at half of the fitted maximal effect. Put shortly: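 Luminescence read after 30 min room-temperature HDAC-Glo incubation measures cellular class I/II HDAC activity. Compounds were applied for 2 hr at 37 C to HCT-116 wild-type cells seeded the day before.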
(In general: Quantitative high-throughput screening tests each substance at several concentrations.)

A short description of assay [2]: qHTS assay to identify small molecule HDAC inhibitors - cell viability counter screen (AID 1259365). Further: series mostly up to about 92 µM; nearly all actives have a fitted effect of over 50% in size. The procedure, abridged:
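Wild-type HCT-116 cells, 1,500/well, cultured overnight, then compound-treated 2 h at 37 C. Viability measured as ATP luminescence with CellTiter-Glo after 30 min at room temperature.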

The nature of assay [3]: qHTS assay to identify small molecule antagonists of the sonic hedgehog signaling (Shh) pathway - cell viability counter screen (AID 1259367). Further: nearly all actives have a fitted effect of over 55% in size. Put shortly:
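Cytotoxicity was assessed in parallel with Shh reporter activity by measuring live-cell protease fluorescence (CellTiter-Fluor) in NIH/3T3 cells stably carrying Gli1-Luc, treated with compound under conditioned medium stimulation for 23 hr plus 1 hr reagent incubation.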

Assay [4] can be described thus: qHTS assay to identify small molecule agonists of the sonic hedgehog signaling (Shh) pathway (AID 1259368; calls by dose curve;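 further: NIH/3T3-derived 3T3Gli1-Luc cells carrying a stable Gli1-driven firefly luciferase reporter; series mostly up to about 92 µM; nearly all actives have a fitted effect of over 15% in size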). The procedure, abridged: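 Luminescence was read after 30 min at room temperature with luciferase reagent. Before that, 3T3Gli1-Luc cells (NIH/3T3 clone, stable Gli1-Luc reporter; 2,000/well) were exposed to compounds for 24 hr at 37C, 5% CO2, compounds being added 4 hr post-plating.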

The nature of assay [5]: qHTS assay to identify small molecule antagonists of the sonic hedgehog signaling (Shh) pathway (AID 1259369; calls by dose curve; further: nearly all actives have a fitted effect of over 45% in size; further: potency means the concentration at half of the fitted maximal effect). The procedure, abridged:
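Antagonist mode: compound added to 3T3 Gli1-Luc cells followed by conditioned-medium stimulation, 24 h at 37 C, 5% CO2. Inhibition taken as loss of Gli1-driven luciferase luminescence.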

Assay [6] can be described thus: qHTS assay to identify small molecule agonists of the sonic hedgehog signaling (Shh) pathway - cell viability counter screen (AID 1259366). Further: nearly all actives have a fitted effect of over 50% in size. Put shortly:
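NIH/3T3-derived Gli1-Luc reporter cells, 2,000 per well, received compound after 4 h and were treated about 23 h at 37C. Viability measured in the same wells by CellTiter-Fluor fluorescence after 1 h.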

Assay [7] deals with Estrogen receptor beta (Homo sapiens) (UniProt Q92731). The assay can be described thus: qHTS assay to identify small molecule agonists of the estrogen receptor beta (ER-beta) signaling pathway (AID 1259377; active means well fitted activation curve with a large enough effect in the signal ratio in the repeat runs, not every such curve was filed as active; the % refers to the signal ratio; further: potency means the concentration at half of the fitted maximal effect). The procedure, abridged:
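ER-beta-UAS-bla HEK293T cells in medium with 2% charcoal-stripped FBS were exposed to compounds for 16 h at 37C. Beta-lactamase reporter activity was read as fluorescence after 2 h with LiveBLAzer B/G FRET substrate at room temperature.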

The target is the same in assay [8]. The assay can be described thus: qHTS assay to identify small molecule antagonists of the estrogen receptor beta (ER-beta) signaling pathway (AID 1259378; active means well fitted inhibition curve with a large enough effect in the signal ratio in the repeat runs, not every such curve was filed as active; the % refers to the signal ratio). Put shortly:
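ER-beta-UAS-bla HEK293T (GripTite) cells in 2% charcoal-stripped FBS medium were preincubated 6 hr at 37C, dosed with compound, then stimulated with 1 nM E2 (final) for 16 hr; beta-lactamase reporter read by B/G FRET fluorescence after 2 hr substrate loading.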

A short description of assay [9]: qHTS assay to identify small molecule phospholipidosis (PLD) inducers (AID 1259344; active means well fitted curve in the direction sought with a large enough effect; an effect the other way counts as inactive or inconclusive). Put shortly: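 Cells (HepG2, 900 per well) attach for 4 h, receive LipidTOX Red and compound together, incubate 24 h at 37 C, are fixed 30 min with paraformaldehyde/Hoechst, then imaged at one site per well.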
On the % scale 0 is the no-effect control and ±100 the full control effect.

Chain of Estrogen receptor beta (Homo sapiens) (Q92731 whole entry, looked up): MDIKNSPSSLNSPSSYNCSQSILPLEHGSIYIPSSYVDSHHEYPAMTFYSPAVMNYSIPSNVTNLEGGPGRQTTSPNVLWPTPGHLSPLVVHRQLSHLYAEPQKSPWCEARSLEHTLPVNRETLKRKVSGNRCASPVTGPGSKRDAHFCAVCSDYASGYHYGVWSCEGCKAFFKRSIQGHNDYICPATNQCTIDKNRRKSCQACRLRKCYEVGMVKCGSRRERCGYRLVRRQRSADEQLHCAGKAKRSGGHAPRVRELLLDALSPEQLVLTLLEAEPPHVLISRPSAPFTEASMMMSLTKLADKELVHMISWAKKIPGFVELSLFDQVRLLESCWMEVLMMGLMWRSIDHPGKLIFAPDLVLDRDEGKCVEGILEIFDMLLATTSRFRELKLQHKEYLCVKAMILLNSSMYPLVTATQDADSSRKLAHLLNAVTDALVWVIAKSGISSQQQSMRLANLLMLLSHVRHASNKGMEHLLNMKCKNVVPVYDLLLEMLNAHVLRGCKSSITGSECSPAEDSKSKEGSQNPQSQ

Take `Nc1ccc(Cc2ccc(N)cc2)cc1`: the Potency result in assay [1], in assay [3] and in assay [5] was “inactive” in each case. Besides, the outcome in assay [2] and in assay [4] was inactive.
For `CCC[N+](=O)[O-]`, the Potency entry in assay [1], in assay [6], in assay [3], in [5] and in [7] was “inactive” throughout. Besides, the compound was called inactive in assay [2], in [4] and in [8].
Take `Clc1ccccc1Cl`: the compound was called inactive in [9], in assay [2], in assay [4] and in assay [8]. Also, the Potency entry in assay [1], in [6], in assay [3], in assay [5] and in assay [7] was “inactive” in each case.
`CC(NC(C)(C)C)C(=O)c1cccc(Cl)c1` (centres undefined): the outcome in assay [9], in assay [2], in assay [4] and in assay [8] was inactive. Moreover, the Potency result in [1], in assay [6], in assay [3] and in assay [5] was “inactive” throughout.
`COC(=O)c1ccccc1N`: the Potency entry in assay [1], in assay [6], in assay [3], in [5] and in assay [7] was “inactive” throughout. Further, the outcome in assay [2], in assay [4] and in [8] was inactive.
Consider `CCC(C)(CC)c1cc(NC(=O)c2c(OC)cccc2OC)on1`, for which the Potency entry in [1], in assay [3] and in assay [7] was “inactive” each time. Besides, the compound was called inactive in assay [2] and in assay [4]. For the same compound, in assay [5], the Potency was 6.88 µM (active).
For the compound `CCCC1COC(Cn2cncn2)(c2ccc(Cl)cc2Cl)O1` (centres undefined), the Potency result in [1], in [6] and in assay [3] was “inactive” in each case. The outcome in [2] and in [4] was inactive. Besides, in [5], the Potency is 27.8 µM (active).
As for `NCC(O)c1ccc(O)cc1` (centres undefined), the outcome in assay [9], in assay [2], in [4] and in assay [8] was inactive. Moreover, the Potency result in assay [1], in [3], in assay [5] and in assay [7] was “inactive” in each case.
`Cc1cc(Cl)ccc1O`: the Potency result in [1], in [3] and in assay [7] was “inactive” throughout. The result in [2], in assay [4] and in assay [8] was inactive. Further, the Potency in assay [5] was 2.65 µM (active).
Turning to `CC(C)(C)C(O)(CCc1ccc(Cl)cc1)Cn1cncn1` (centres undefined), the Potency result in [1], in assay [6] and in [3] was “inactive” in each case. For the same compound, the compound was called inactive in [2] and in assay [4].
Consider `Clc1cccc(Cl)c1Cl`, for which the Potency entry in [1], in assay [3] and in assay [5] was “inactive” throughout. Also, the outcome in [2] and in assay [4] was inactive.
Regarding `CC(C)C#N`, the Potency entry in [1], in [3] and in assay [5] was “inactive” throughout. Besides, the outcome in assay [2] and in [4] was inactive.
Consider `O=S(=O)(c1ccc(Cl)cc1)c1cc(Cl)c(Cl)cc1Cl`, for which the Potency result in assay [1], in assay [6], in [3] and in assay [7] was “inactive” throughout. Besides, the result in assay [2], in assay [4] and in assay [8] was inactive.
Consider `CCNc1nc(NC(C)C)nc(SC)n1`, for which the Potency entry in assay [1], in assay [6], in assay [3], in assay [5] and in assay [7] was “inactive” throughout. Also, the call in [2], in [4] and in assay [8] was inactive.
In the case of `O=[N+]([O-])c1ccc(Oc2ccc(Cl)cc2Cl)cc1`, the Potency entry in [1], in assay [3] and in assay [5] was “inactive” each time. Besides, the compound was called inactive in assay [2], in assay [4] and in assay [8]. Moreover, the Potency in assay [7] is 61.4 µM (active) and inactive.
For the compound `CCOP(=S)(OCC)SCCSCC`, the Potency entry in assay [1], in assay [3], in assay [5] and in assay [7] was “inactive” each time. The outcome in assay [2], in assay [4] and in assay [8] was inactive.
For `O=c1ccc(=O)[nH][nH]1`, the Potency entry in assay [1], in [6], in assay [3] and in assay [5] was “inactive” each time. The call in assay [2] and in assay [4] was inactive.
As to `C#CC(C)(C)NC(=O)c1cc(Cl)cc(Cl)c1`, the Potency result in [1], in assay [6], in assay [3] and in assay [5] was “inactive” throughout. In addition, the call in assay [2] and in [4] was inactive.
As to `O=c1[nH]c(=O)[nH]c(=O)[nH]1`, the Potency entry in assay [1], in assay [3], in [5] and in assay [7] was “inactive” in each case. Moreover, the outcome in assay [2], in [4] and in assay [8] was inactive.
For the compound `CC(C)(Cl)Cl`, the Potency result in assay [1], in assay [6], in [3] and in assay [5] was “inactive” in each case. Besides, the call in [2] and in assay [4] was inactive.
As for `COCCl`, the Potency entry in [1], in [6], in [3] and in [7] was “inactive” throughout. The result in assay [2], in assay [4] and in assay [8] was inactive. In assay [5], the Potency is 16 µM (active) and inactive.
Turning to `OC(O)C(Cl)(Cl)Cl`, the compound was called inactive in assay [9], in assay [2], in assay [4] and in assay [8]. Also, the Potency result in [1], in [6], in assay [3], in assay [5] and in assay [7] was “inactive” each time.
Consider `c1ccc2c(c1)Oc1ccccc1O2`, for which the Potency result in assay [1], in assay [6], in assay [3] and in [5] was “inactive” in each case. The outcome in assay [2] and in assay [4] was inactive.
As for `CN(C)[C@@H]1C(=O)C(C(N)=O)=C(O)[C@@]2(O)C(=O)C3=C(O)c4c(O)cccc4[C@@](C)(O)[C@H]3C[C@@H]12`, the compound was called inactive in [9], in assay [2], in [4] and in [8]. The Potency entry in [1], in assay [6], in assay [3], in assay [5] and in assay [7] was “inactive” in each case.
With `CCCCCCCCCCCC#N`, the Potency result in [1], in assay [6], in assay [3], in [5] and in [7] was “inactive” each time. Besides, the outcome in [2], in [4] and in assay [8] was inactive.
For `OCCN(CCO)CCO`, the PLD induction in [9] is 10.3% [at 7.66 µM] (inactive). Further, the Potency result in [1], in assay [3] and in assay [5] was “inactive” in each case. Moreover, the result in [2] and in [4] was inactive.
On to `CN(C)N=O`, for which the Potency result in assay [1], in assay [6], in [3], in [5] and in assay [7] was “inactive” each time. Also, the call in assay [2], in assay [4] and in [8] was inactive.
In the case of `CCN(CC)CCO`, the Potency result in [1], in assay [6], in assay [3], in assay [5] and in assay [7] was “inactive” throughout. Moreover, the call in assay [2], in assay [4] and in [8] was inactive.
For `C=CCO`, the Potency in assay [1] is 28.5 µM (active) and inactive. In addition, the compound was classed as inactive in assay [2] and in assay [4]. The Potency result in assay [3] and in assay [5] was “inactive” in each case.
Consider `c1ccc2c(c1)oc1ccccc12`, for which the Potency result in assay [1], in assay [6], in assay [3], in [5] and in assay [7] was “inactive” each time. Besides, the call in assay [2], in assay [4] and in [8] was inactive.
